One experiment deals with ITFG1. The experiment can be described thus: pooled miR-30 sensor sort-seq; sequence = guide strand. The settings on record: shRNA.
TTCGTATAGATTTTTCTCCAGA: the sensor-assay potency score (higher = more potent) is -0.843.
As for TAACTTTAACAAAATAAGCATC, the sensor-assay potency score (higher = more potent) is -1.35.
For the sequence TTTTTCTCTATCATCTGCTTTC, the sensor-assay potency score (higher = more potent) is -0.602.
The sequence TATTGCTGAAATCTTGTAGGAC registered a sensor-assay potency score (higher = more potent) of 0.541.
Turning to TATACATGATATAAGGTCCAGG, the sensor-assay potency score (higher = more potent) is -0.949.
In turn, TTATCTTACGAGGACAGTCATT yielded a sensor-assay potency score (higher = more potent) of -1.41.
In turn, TATCAATGCACTGTGATTCTTG displayed a sensor-assay potency score (higher = more potent) of 0.396.
Take TTTAGGTCTGTCAGCTCCCAGT: the sensor-assay potency score (higher = more potent) was -0.933.
Still for that read-out and setting: next, TTTATCTTCACAGCCTGGCAGT: -0.637; TACTTGTAGTGGTCAATGCTGG: -0.574.

The target in the next experiment is ITFG2. The description is as above. The settings on record: shRNA.
With TATCGTTATCAACGTCTCCGAG, the sensor-assay potency score (higher = more potent) is -0.305.
TTTCTTGAGGGACACCAGCTGC had a sensor-assay potency score (higher = more potent) of -0.971.
Consider TAGATCTTCTGGTTGAAAGTGA, for which the sensor-assay potency score (higher = more potent) was -0.00804.
Take TTTTCATCCACTTGGAAGCGGA: the sensor-assay potency score (higher = more potent) was -0.742.
Take TAGGTGAGTGGAGACATTCTTG: the sensor-assay potency score (higher = more potent) is -0.555.
Turning to TTGAGGGAGCACACTGTGGTGG, the sensor-assay potency score (higher = more potent) was -0.228.
Still for that read-out and setting: the result for TTAACGTATCGTTATCAACGTC reads -0.293.
Turning to TTATACACAGACACCTTCCCGC, the sensor-assay potency score (higher = more potent) is 0.0194.
Same read-out and setting: the result for ATCGTTATCAACGTCTCCGAGG reads -1.09.
TACACAGACACCTTCCCGCTGG displayed a sensor-assay potency score (higher = more potent) of -0.00421.
TTTGATGTTGCCAATTAGGTGA returned a sensor-assay potency score (higher = more potent) of -0.267.
TAACGTATCGTTATCAACGTCT had a sensor-assay potency score (higher = more potent) of 0.345.

The target in a further experiment is ITGA2. Described as above. The settings on record: shRNA.
Turning to TAGCACTTCGTCGCCCACCAGA, the sensor-assay potency score (higher = more potent) was -1.01.
As to TTGACTGAGCGCTAACACCAGC, the sensor-assay potency score (higher = more potent) was -1.15.
In the case of TTGTCGGACATCTAGGACTAGA, the sensor-assay potency score (higher = more potent) was -0.587.
Consider TTGCATATTGAATTGCTCCGAA, for which the sensor-assay potency score (higher = more potent) was 0.0822.
TAAATCTCCATAGCCATCCAAG yielded a sensor-assay potency score (higher = more potent) of -1.12.
As for TGAACTGTGATTTCTGTCCTGC, the sensor-assay potency score (higher = more potent) came to 0.82.
The same measure, in the same setting: next, TAGGTCTGAACTTTGCACTGAA: -0.0543.
Still for that read-out and setting: next, TTCTGTTGGAATACTAGCGATT: -0.717; TTGCTTAGTAGGTCTGAACTTT: -0.177; TAAACAGGTAGACTCTTCCTTC: 0.446.
For TACTTCTGTCCCATCAACCGGC, the sensor-assay potency score (higher = more potent) was found to be 0.167.
TTTCGTAGCACTTCGTCGCCCA came in with a sensor-assay potency score (higher = more potent) of 0.484.

In the next experiment the target is ITGAM. The experiment is described as above. The settings on record: shRNA.
Regarding TTCCTTGCCTTTCACCACCTGA, the sensor-assay potency score (higher = more potent) was -0.688.
Same read-out and setting: next, TTCATGTCTGAATCCACTCTGG: 0.203; TTAGAGTCTACATCAAACGTGA: 0.224; TTCTCTTGGAAGGTCATTGCGT: -0.213.
The sequence TCAGTGTCCAAGTTGAACCCAT yielded a sensor-assay potency score (higher = more potent) of -0.0132.
TTGATGTACCAGTCAAACGAGA yielded a sensor-assay potency score (higher = more potent) of -0.909.

Values taken from the OligoGym collection.
Note: reference of the scale not given here.
